ssDAF-12 act: activates DAF-12 receptor from parasite S. stercoralis; activation, % at 6.8 µM; hit rate 1% among 370,000; HEK293 ssDAF-12/GRIP1 lit1-tk-luc reporter, luminescence; % of 3 µM dafachronic acid response;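 active means activation above the mean over all tested compounds plus 3 SD, cut at about 0.9% in these data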
hgDAF12 agonist: activates the H. glycines DAF-12 receptor ligand-binding domain; AID 687014; hit rate 1.8% among 370,000; activation, % at 6.8 µM; HEK293 GAL4-hgDAF12 UAS-luciferase reporter, agonist luminescence; normalized to butyrate control;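 active means activation above a cutoff set at the mean of all screened compounds plus 3 SD, cut at about 10% in these data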
AHR act: human AHR activation | P35869 | AHR-responsive luciferase reporter cells, luminescence | activation, % at 5 µM | hit rate 2.5% among 320,000 | AID 2796; in the data active means activation above about 47%
DAX1 inh-1: inhibitors of human orphan nuclear receptor DAX1 (NR0B1); inhibition, % at 6.75 µM; hit rate 0.99% among 340,000; HEK293 Gal4-DAX1 luciferase reporter, luminescence; P51843;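 active means inhibition above the mean over all tested compounds plus 3 SD, cut at about 4.2% in these data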;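 further: inhibition shows as a rise in luminescence from relieved DAX1 repression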
Target sequence (P51843 207-470 limits assumed): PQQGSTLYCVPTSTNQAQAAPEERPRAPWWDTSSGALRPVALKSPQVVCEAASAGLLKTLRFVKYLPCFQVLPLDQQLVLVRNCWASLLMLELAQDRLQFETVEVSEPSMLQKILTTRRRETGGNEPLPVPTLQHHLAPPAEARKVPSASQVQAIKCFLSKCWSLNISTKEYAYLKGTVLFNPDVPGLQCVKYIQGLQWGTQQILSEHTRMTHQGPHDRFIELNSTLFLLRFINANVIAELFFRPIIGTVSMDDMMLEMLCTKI
DAX1 inh-2: blocks DAX1 repression of SF-1 activated StAR promoter; HEK293T StAR-luciferase reporter, SF-1/DAX-1 repression relief; inhibition, % at 6.8 µM; hit rate 1.1% among 370,000;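 active means inhibition above the mean over all tested compounds plus 3 SD, cut at about 3.6% in these data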;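 further: higher inhibition means more luminescence from relief of DAX-1 repression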
hcDAF12 agonist: H. contortus DAF-12 activation, primary screen | HEK293 hcDAF-12 lit1-tk-luc reporter, luminescence; 0% DMSO, 100% Δ7-dafachronic acid | activation, % at 6.8 µM | hit rate 1.4% among 370,000 | AID 652067;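 active means activation above the mean of all tested compounds plus 3 SD, cut at about 5.5% in these data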
hgDAF12 ag: hgDAF-12 agonism, confirmation assay. shares compounds with hgDAF12 agonist. HEK293 GAL4-hgDAF12 luciferase reporter, agonist mode; percent of butyrate response. activation, % at 6.8 µM. hit rate 80% among 3,300;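 active means mean activation over triplicate wells above the hit cutoff derived from the earlier primary screen, cut at about 11% in these data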
LXR ag 2: counter-screen for DAF-12 agonists: agonists of human LXR-beta; HEK293 Gal4-LXR luciferase reporter, 24 h; AID 743051; activation, % at 6.8 µM; 3,300 tested, under 10 active; shares compounds with hgDAF12 agonist;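 active means mean activation of the triplicate above a set limit carried over from the primary screen, none filed active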
Each line names hits and unclear results; the compound was inactive in the other large screens (follow-up assays come after a bar, where shown). An excerpt weighted towards active compounds, which were near 5.7% of everything screened.

COc1ccccc1/C=C1\SC(=S)N(CC(=O)NC2CCS(=O)(=O)C2)C1=O (stereo not given)	none
CC(OC(=O)Cn1cnc2c1c(=O)n(C)c(=O)n2C)C(=O)NC(C)c1ccc(Cl)cc1Cl (stereo not given)	none
O=C(O)c1cccc(N/N=C/C2=C(Cl)c3cc(Cl)ccc3SC2)c1	ssDAF-12 act 1.4, hgDAF12 agonist 16.0 (no result: AHR act) | hgDAF12 ag 18.7 | LXR ag 2 inactive
CC(=O)Nc1cccc(-c2cn3ccc(C)cc3n2)c1	hgDAF12 agonist 14, DAX1 inh-2 3.9 | hgDAF12 ag 12 | LXR ag 2 inactive
COc1ccc([C@@H]2C[C@H]3[C@@H](CN2S(=O)(=O)c2ccccc2)C(=O)C[C@@H](c2cccc4ccccc24)N3S(=O)(=O)c2ccc(C)cc2)cc1	none (no result: AHR act)
NC(=O)C1CCN(c2nc(-c3ccc4c(c3)OCCCO4)cs2)CC1	hgDAF12 agonist 17 (no result: AHR act, DAX1 inh-1, DAX1 inh-2) | hgDAF12 ag 18 | LXR ag 2 inactive
Cc1ccc(-c2cc(-c3ccccc3)c(C#N)c(N)n2)o1	none
Cc1cc(C)c2c(CN(C)Cc3ccccc3)cc(=O)oc2c1	hgDAF12 agonist 13 (no result: AHR act, DAX1 inh-1) | hgDAF12 ag inactive | LXR ag 2 inactive
CC(=O)Nc1ccc(Oc2cnc3ccccc3n2)cc1	none
COc1cccc2cc(-c3nc4ccccc4[nH]3)c(=O)oc12	ssDAF-12 act 1.1, hgDAF12 agonist 15, AHR act 72 | hgDAF12 ag 17 | LXR ag 2 inactive
C/C(=N\NC(=O)c1cc(C)oc1C)c1ccc(C)c([N+](=O)[O-])c1	none
CCN1C(=O)/C(=C\N(C(C)=O)c2ccccc2)OC1=S	none
COc1ccc(CCNc2nc(-c3cccnc3)cs2)cc1OC	none
COc1cccc2cc(-c3ccccc3)c(=O)oc12	hgDAF12 agonist 16, hcDAF12 agonist 5.8 | hgDAF12 ag 14 | LXR ag 2 inactive
COc1ccccc1C(=O)O/N=C(\N)c1ccccc1Cl	hgDAF12 agonist 17.3 | hgDAF12 ag 10.7 | LXR ag 2 inactive
COc1ccc(C(=O)Nc2ccc([N+](=O)[O-])cn2)c(OC)c1	hgDAF12 agonist 19 | hgDAF12 ag 20 | LXR ag 2 inactive
CCn1cnc2cc(NC(=O)c3ccc(C)cc3)ccc21	hgDAF12 agonist 13.5 | hgDAF12 ag 10.8 | LXR ag 2 inactive
Cc1ccc(C(=O)Nc2ncc(C)s2)o1	hgDAF12 agonist 20 | hgDAF12 ag 15 | LXR ag 2 inactive
O=C(NCc1ccccc1)[C@@H]1CCCN1C(=O)[C@H]1CCCN1C(=O)c1ccccc1F	none (no result: AHR act, DAX1 inh-1)
COc1ccc(C2c3[nH]c4ccccc4c3C[C@H]3C(=O)N(c4ccccc4C(=O)NCCN4CCOCC4)C(=O)N23)cc1 (stereo not given in full)	none
Cc1[nH]c2ccccc2c1CC(=O)Nc1ccc(Nc2cccnc2)c(-c2ccc(OC(F)(F)F)cc2)c1	none (no result: AHR act, DAX1 inh-1)
COc1ccc(NC(=O)CSc2ccccn2)cc1	none
COC(CNC(=O)C1CCN(S(=O)(=O)c2cccc3nsnc23)CC1)OC	none
Cc1ccc(NC(=O)Nc2ccc3c(c2)N(C)C(=O)CS3)cc1C	none
C/C(=N/NC(=O)c1ccoc1C)c1ccc(NC(=O)c2ccncc2)cc1	ssDAF-12 act 1.3, hgDAF12 agonist 17, DAX1 inh-2 3.8, hcDAF12 agonist 6.4 | hgDAF12 ag inactive | LXR ag 2 inactive
Cc1nccn1CCCNC(=O)CC1C(=O)NCCN1Cc1ccc(F)cc1Cl (stereo not given)	none
CCOC(=O)CSc1nc2cc3c(cc2cc1C#N)OCO3	hgDAF12 agonist 14 | hgDAF12 ag 15 | LXR ag 2 inactive
O=C(c1cc(-c2ccccc2O)on1)N1CCCCCC1	hgDAF12 agonist 13.8 | hgDAF12 ag inactive | LXR ag 2 inactive
CCOC(=O)N/N=C1\CCc2ccccc21	hgDAF12 agonist 14.9 | hgDAF12 ag inactive | LXR ag 2 inactive
CC(CC(=O)Nc1ccc2c(c1)c(=O)n(C)n2-c1cccs1)c1ccccc1 (stereo not given)	none (no result: AHR act, DAX1 inh-1)
c1ccc(OCCSc2nnnn2-c2ccccc2)cc1	hgDAF12 agonist 16 | hgDAF12 ag 19 | LXR ag 2 inactive
Cc1ccc(N2CC(O)(c3cccs3)[N+]3=C2CCCC3)cc1 (stereo not given)	none
C=CCNCCCCOc1ccc(OCc2ccccc2)cc1	hgDAF12 agonist 15.2 | hgDAF12 ag 16.9 | LXR ag 2 inactive
COc1ccccc1/C=C/C(=O)Nc1ccc2c(c1)OCCO2	hgDAF12 agonist 17 | hgDAF12 ag 18 | LXR ag 2 inactive
C/C(=N\Nc1cc(Cl)nc(C)n1)c1ccccc1	none
CC(C)=CC(=O)Nc1ccc(Cl)cc1	ssDAF-12 act 1.7, hgDAF12 agonist 19 | hgDAF12 ag 12 | LXR ag 2 inactive
c1ccc(Cc2noc(CN3CCN(CCOc4ccccc4)CC3)n2)cc1	none
CC(C)(C)c1ccc(C(=O)Nc2ncn[nH]2)cc1	hgDAF12 agonist 14, AHR act 70 | hgDAF12 ag 13 | LXR ag 2 inactive
c1ccc(CNc2ncnc3c2cnn3-c2ccccc2)cc1	none
CCc1ccc(NC(=O)CCn2ccnc2C)cc1	none
COc1cccc(C(=O)NC(=O)Nc2cc(C)[nH]n2)c1	hgDAF12 agonist 15, AHR act 51, DAX1 inh-1 8.1 | hgDAF12 ag 14 | LXR ag 2 inactive
COc1cc(O)cc2cc3c(c(O)c12)C(=O)CC(C)(O)O3 (stereo not given)	hgDAF12 agonist 15.2 | hgDAF12 ag inactive | LXR ag 2 inactive
CCOC(=O)CC(=O)CSc1nc2c(C)c(C)ccc2cc1C	none
NC(=O)c1cc([N+](=O)[O-])c(Cl)cc1NCc1ccncc1	none
Cc1ccc(C(=O)NCCc2ccc(F)cc2)s1	hgDAF12 agonist 17.1 | hgDAF12 ag 17.1 | LXR ag 2 inactive
COC(=O)c1sccc1-c1ccc(C(=O)Nc2ccccc2)o1	hgDAF12 agonist 13 | hgDAF12 ag 13 | LXR ag 2 inactive
Cc1ccc(C(=O)NCC(=O)OCCCOC(=O)CNC(=O)c2ccc(C)c(C)c2)cc1C	none
Cc1ccc(OCC(=O)O/N=C(\N)c2ccccn2)cc1C	none (no result: DAX1 inh-1)
Cc1ccc(NC(=O)c2cc(F)c(F)cc2Cl)nc1	hgDAF12 agonist 17 | hgDAF12 ag 11 | LXR ag 2 inactive
NS(=O)(=O)c1ccc(CNC(=S)NCc2ccc(F)cc2)cc1	none
Cc1ccc(Cc2c(-c3cccc(Cl)c3)nc3c4ccccc4ccn23)cc1	none (no result: AHR act, DAX1 inh-1)
CCn1cc(S(=O)(=O)Nc2cc(F)ccc2C)cn1	none
C/C(=N\NC(=O)c1csc(C)c1C)c1ccc(C)s1	hgDAF12 agonist 13.5 | hgDAF12 ag 10.7 | LXR ag 2 inactive
COc1cc(SC)ccc1C(=O)Nc1cccc(C)n1	hgDAF12 agonist 15.9, DAX1 inh-2 4.0 | hgDAF12 ag 12.4 | LXR ag 2 inactive
COc1ccc(OCCCSc2ncccn2)cc1	hgDAF12 agonist 14 | hgDAF12 ag 11 | LXR ag 2 inactive
c1coc(CNc2nc3ccccc3s2)c1	ssDAF-12 act 1.9, hgDAF12 agonist 16, DAX1 inh-1 6.5, hcDAF12 agonist 8.8 | hgDAF12 ag 17 | LXR ag 2 inactive
CCn1cnc2sc(-c3ccccc3)cc2c1=O	ssDAF-12 act 0.9, hgDAF12 agonist 16.5 | hgDAF12 ag 15.8 | LXR ag 2 inactive
CC(C)C(=O)Nc1nc2cc3c(cc2s1)OCCO3	hgDAF12 agonist 13.3 | hgDAF12 ag inactive | LXR ag 2 inactive
